In PubChem BioAssay (NCI):
This is part of a sample that, as a whole, favours compounds with a hit. Of some 83,000 tested, about 20% had one in any assay.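 Treatment: one concentration, 48 hours, 96-well format. Scoring: percent growth, with anything below 10 considered active.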 Values without a mark were called inactive. The source made the active and inactive calls.

Experiments:
Assay in all cases: NCI-60 one-dose screen, 48 h (100 = growth as untreated, 0 = no growth, -100 = all killed)
Conditions in all cases: 10 µM unless noted
[1] = system: T-47D breast
[2] = system: BT-549 breast
[3] = system: MDA-MB-435 melanoma
[4] = system: SW-620 colon
[5] = system: MCF7 breast
[6] = system: HCT-116 colon
[7] = system: HCC-2998 colon
[8] = system: KM12 colon

Row | Structure (SMILES) | growth [1] | growth [2] | growth [3] | growth [4] | growth [5] | growth [6] | growth [7] | growth [8]
1 | CCOC(=O)c1c(NC(=O)c2ccc(C(C)(C)C)cc2)sc2cc(OCCN3CCCCC3)ccc12 | 96.9% | 93% | 91.8% | 22.2% | 34.8% | 21.7% | 87% | 51.1%
2 | O=c1cc(-c2ccccc2)nc2sc(-c3c[nH]c4ccc(F)cc34)nn12 | 27.2% | 56.7% | 63.7% | 60.9% | 57.9% | 57.2% | 83.4% | 84.2%
3 | O=C1c2c(O)cc(O)cc2O[C@@H](c2ccc(O)cc2)[C@@H]1c1c(O)cc(O)c2c(=O)cc(-c3ccc(O)c(O)c3)oc12 | 105% | 98.3% | 110% | 107% | 99.9% | 100% | 111% | 97.1%
4 | COc1ccc(-c2nn(-c3ccccc3)cc2/C=C/C(=O)c2ccc(NC(=O)CCCCCCC(=O)NO)cc2)cc1 | 103% | 105% | 104% | 111% | 94.2% | 95.5% | 108% | 95.9%
5 | C=C1C(=O)O[C@@H]2C[C@@H](C)[C@H](OC)CC(=O)[C@](C)(OC(C)=O)C[C@H](OC(=O)/C(C)=C\C)[C@@H]12 | 46.9% | 83.7% | 82.8% | 15.6% | 56.5% | 5.78% (active) | – | 93.7%
6 | Cc1cn(-c2cc(NC(=O)c3cncc(C#Cc4cnc5ccc(O[C@@H]6CCOC6)nn45)c3)cc(C(F)(F)F)c2)cn1 | -28.6% (active) | -96% (active) | -83.1% (active) | 6.01% (active) | -52% (active) | -95.7% (active) | -13.7% (active) | -21.5% (active)
7 | C=C1C(=O)O[C@@H]2/C=C(/C)C3=CC(=O)[C@@](C)(C[C@H](OC(=O)/C(C)=C\C)[C@@H]12)O3 | -17.4% (active) | 27.9% | -59% (active) | -28.7% (active) | 13.2% | -53.3% (active) | – | 28.2%
8 | C=C(C)C(=O)O[C@H]1C[C@@]2(C)OC(=CC2=O)/C(C)=C\[C@H]2OC(=O)C(=C)[C@H]12 | -0.517% (active) | -9.12% (active) | -57.4% (active) | -41.7% (active) | 11.7% | -68.5% (active) | – | -8.25% (active)
9 | O=C1NC(=O)c2c1c1c3ccccc3ccc1c1[nH]c3ccccc3c21 | 11.8% | 7.84% (active) | 9.08% (active) | – | 3.61% (active) | 14.4% | 46.1% | –
10 | O=C(CSc1nnc(-c2ccc(Cl)cc2)n1-c1ccccc1)Nc1ccc(F)cc1 | 80.4% | 93.2% | 92.9% | 82.3% | 81.6% | 46% | 100% | 82.4%
11 | Cc1cc2nc(C(Cl)Cl)nc(-c3ccco3)n2n1 | 79.2% | 93.3% | 89.4% | 54.1% | 46% | 74% | 58.7% | 25.4%
12 | N/C(=N\OC(=O)CSc1nc2ccccc2s1)c1ccc(Cl)cc1 | 96.6% | 107% | 101% | 98% | 97.4% | 105% | 105% | 101%
13 | Cn1c(SC(C(=O)Nc2ccc(F)cc2)c2ccccc2)nc2ccccc2c1=O (centres undefined) | 96% | 102% | 101% | 105% | 90.9% | 95.3% | 98.3% | 112%
14 | CC1OC(O[C@@H]2C(O)C(CO)OC(O[C@H]3COC(O[C@H]4CC[C@]5(C)[C@H]6CC[C@]78OC[C@@]9(CC[C@](C)(C=O)C[C@H]97)[C@H](O)C[C@@]8(C)[C@]6(C)CC[C@H]5C4(C)C)[C@@H](OC4OC(CO)[C@@H](O)[C@@H](O)[C@@H]4O)[C@@H]3O)[C@H]2OC2OC[C@@H](O)[C@@H](O)[C@@H]2O)[C@@H](O)[C@@H](O)[C@H]1O (some centres undefined) | 53.1% | -56.9% (active) | -55.1% (active) | 10% | 11% | -65.9% (active) | – | 23.7%
15 | NC(=O)c1c(NC(=O)c2cccc(OC(F)(F)F)c2)sc2c1CCC(=O)C2 | 28.1% | 28.4% | 64.7% | 18.3% | 27.4% | 15.6% | 104% | 31.4%
16 | COc1ccc(-c2ccnc3c(C#N)c(Nc4ccccc4)nn23)cc1OC | 80.5% | 86.1% | 103% | 90% | 90.2% | 87.5% | 99.1% | 96.6%
17 | O=C(O)CNS(=O)(=O)c1ccc(Oc2ccc(S(=O)(=O)NCC(=O)O)cc2)cc1 | 95.5% | 115% | 106% | 102% | 93.2% | 103% | 105% | 98.4%
18 | CC1OC(O[C@@H]2[C@H](O)C(CO)OC(O[C@H]3COC(O[C@H]4CC[C@]5(C)[C@H]6CC[C@]78OC[C@@]9(CCC(C)(C)C[C@H]97)[C@H](O)C[C@@]8(C)[C@]6(C)CC[C@H]5C4(C)C)[C@@H](OC4OC(CO)[C@@H](O)[C@@H](O)[C@@H]4O)[C@@H]3O)[C@H]2OC2OC[C@@H](O)[C@@H](O)[C@@H]2O)[C@@H](O)[C@@H](O)[C@H]1O (some centres undefined) | -54.6% (active) | -69.2% (active) | -82.8% (active) | -75.9% (active) | -55.9% (active) | -80.1% (active) | – | -51.9% (active)
19 | Oc1ccc(CSc2nnc(-c3ccccc3)n2-c2ccccc2)c2cccnc12 | 10.1% | 25.2% | 13.9% | 11.6% | 3.8% (active) | 10.8% | 26.9% | 14.1%
20 | O=C1c2c(c3c4cc(Br)ccc4[nH]c3c3ccc4ccccc4c23)C(=O)N1CCN1CCNCC1 | 61.8% | 87.6% | 92.5% | -58.4% (active) | -73.7% (active) | 11.2% | 51.5% | 88.6%
21 | COc1ccc([C@H]2c3[nH]c4ccccc4c3C[C@@H]3C(=O)N(C4CCN(Cc5ccccc5)CC4)CC(=O)N23)c(OC)c1 | 82.8% | 86.1% | 83.3% | 79.9% | 51.7% | 56.8% | 78.1% | 79.6%
22 | Oc1ccc(CSc2nnc(-c3ccccc3)o2)c2cccnc12 | 4.16% (active) | 29.4% | 21.8% | 14.5% | 9.21% (active) | 16.6% | 37.6% | 17.3%
23 | C=C(C)[C@@H]1CC[C@]2(C(=O)ON)CC[C@]3(C)[C@H](CC[C@@H]4[C@@]5(C)C/C(=C/c6ccc(Br)cc6)C(=O)C(C)(C)[C@@H]5CC[C@]43C)[C@@H]12 | 49.4% | 96.9% | 81.1% | 81.7% | 44.9% | 48.6% | 82.9% | 69.9%
24 | COc1ccccc1N1CCN(C2=NN=C(c3cccc(Cl)c3)c3ccccc3C2)CC1 | 52.5% | 50.5% | -3.46% (active) | 20.9% | 17.4% | 7.98% (active) | 8.13% (active) | 6.16% (active)
25 | CS(=O)(=O)c1ccc(-c2nn(-c3ccccc3)cc2/C=C/C(=O)c2ccc(Br)cc2)cc1 | 87.8% | 105% | 95.3% | 86.9% | 50.2% | 73.2% | 105% | 80%
26 | Clc1ccc(-c2csc(Nc3cccc(Nc4csc(-c5ccc(Cl)cc5)n4)c3)n2)cc1 | 26.8% | 112% | 88.6% | 86.6% | 60.7% | 67.2% | 89.3% | 67.6%
27 | CC1(C)CC[C@]2(C(=O)N3CCCNCC3)CC[C@]3(C)C(=CC[C@@H]4[C@@]5(C)CCC(=O)C(C)(C)[C@@H]5CC[C@]43C)[C@H]2C1 | 100% | 112% | 112% | 101% | 93.6% | 103% | 102% | 105%
28 | COc1c([C@@H](CC(C)C)OC(C)=O)ccc2c1C(=O)OCc1cc(C)cc(O)c1O2 | 17.4% | 31.3% | 30% | 20% | 18.4% | 12.3% | 35% | 30.7%
29 | CC1OC(O[C@@H]2[C@H](O)C(CO)OC(O[C@H]3COC(O[C@H]4CC[C@]5(C)[C@H]6CC[C@]78OC[C@@]9(CC[C@](C)(C=O)C[C@H]97)C(=O)C[C@@]8(C)[C@]6(C)CC[C@H]5C4(C)C)[C@@H](O)[C@@H]3O)[C@H]2OC2OC[C@@H](O)[C@@H](O)[C@@H]2O)[C@@H](O)[C@@H](O)[C@H]1O (some centres undefined) | 81.3% | 104% | 105% | 104% | 87.7% | 89.1% | – | 97%
